A short description of assay [1]: yeast TOR pathway RPL19A-GFP modulators, primary screen, cell-based, S. cerevisiae, multiplex flow cytometry (AID 1862; in the data active means percent of DMSO control GFP below about 86%;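 further: lower values mimic rapamycin by blocking the RPL19A rise seen in DMSO cells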). Particulars: S. cerevisiae RPL19A-GFP strain, flow cytometry fluorescence, 3 h; at 10 µM; stronger effect = lower value. On the technique in general: A flow cytometer gives signals particle by particle.
Assay [2] in a line: modulators of MEP2-GFP levels in yeast, primary screen, S. cerevisiae, multiplex flow cytometry (AID 1867;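 active means GFP response, as percent of the DMSO control, above the screen-wide mean plus 3 SD, about 139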;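 further: median GFP channel fluorescence of barcode-gated MEP2-GFP cells measured by flow cytometry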). The following applies: S. cerevisiae MEP2-GFP strain, 3 h, at 10 µM, stronger effect = higher value, 100% means same as DMSO wells.
The nature of assay [3]: modulators of CIT2-GFP expression in yeast, primary screen, S. cerevisiae, GFP fusion, multiplex flow cytometry (AID 1870;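 active means percent response above a set limit, the screen-wide mean plus 3 SD, cut at about 130% in these data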;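 further: barcoded CIT2-GFP strain pooled with four other GFP strains with rapamycin as positive control; median GFP fluorescence per well over plate mean of DMSO wells so 100% = DMSO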). The following applies: 3 h, at 10 µM, stronger effect = higher value.
The nature of assay [4]: modulators of LAP4-GFP expression in yeast, primary screen, S. cerevisiae, multiplex flow cytometry (AID 1873;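 active means GFP signal, as percent of the solvent control, above the screen mean plus 3 SD, about 149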). Particulars: 3 h, at 10 µM, stronger effect = higher value.
The nature of assay [5]: modulators of AGP1-GFP expression in yeast TOR pathway, primary screen, cell-based, multiplex flow cytometry, S. cerevisiae (AID 1887;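 active means GFP signal above the screen-wide mean plus 3 SD, that is over about 124.5% of the solvent control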;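 further: AGP1-GFP fusion strain of S. cerevisiae within a five-strain barcoded multiplex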). Particulars: 3 h, at 10 µM, stronger effect = higher value.
Assay [6] can be described thus: inhibitors of CD8+ T cell-vesicle binding, pilot screen, LFA-1/ICAM-1 modulator project, MLPCN validation set, flow cytometry (AID 2523;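 active means response below a set limit, under 55% cells CD8-positive and vesicle-bound, and CD8 cells' 90th-percentile brightness under 279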;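 on vesicle binding response: mean PE anti-B7-1 fluorescence of CD8+ cells relative to row control; 100% = QL9-loaded vesicles with DMSO vehicle in the same plate row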). The following applies: 2C mouse CD8+ T cells, at 7 µM, stronger effect = lower value; double positive events: measured here: CD8+/vesicle+ event percentage.
Assay [7] deals with Integrin beta-1 (Homo sapiens) + Integrin alpha-4 (Homo sapiens) (UniProt P13612+P05556). Kind of assay: inhibition of HUTS-21 binding to VLA-4, pilot screen, VLA-4 allosteric modulator project, U937 cells, HUTS-21 mAb, flow cytometry, validation set (AID 2674;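 active means inhibition above 50%, about 3 SD of the validation set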;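 further: antibody binding induced by the VLA-4 ligand LDV present at three times its Kd; 0% = LDV ligand with antibody and no compound and 100% = antibody without LDV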). The following applies: HUTS-21 LIBS mAb binding, at 6.7 µM, stronger effect = higher value, binding induced by LDV ligand.
The nature of assay [8]: superoxide lowering in aged yeast cells, pilot screen, validation compound set (AID 2706;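 active means superoxide response below 65% of plate, a cut near 3 SD across the whole screen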;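 further: yeast exposed to compound for one week at 30 degrees C before staining; 100% = mean of all compound wells on the same plate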). The following applies: S. cerevisiae aging, superoxide DHE fluorescence; at 10 µM; stronger effect = lower value.
The target in assay [9] is Beta-adrenergic receptor kinase 1 (Homo sapiens) (UniProt P25098). Kind of assay: GRK2 binders displacing RNA aptamer, biochemical, validation, human GRK2, bead flow cytometry (AID 488806;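 active means aptamer binding inhibition above 30%, about 3 SD of noise from non-fluorescent compounds; inactive means inhibition at or below 30%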). The following applies: bead-bound GRK2, FAM-aptamer displacement, at 10 µM, stronger effect = higher value.
Assay [10] concerns the target Beta-2 adrenergic receptor (Homo sapiens) (UniProt P07550). As to the kind of experiment: beta2AR agonists driving receptor internalization, pilot screen, cell-based, FAP fluorogen, flow cytometry, validation set (AID 504459;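 active means percent response above 42, roughly 3 SD of non-fluorescent test compounds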;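 further: agonist-driven loss of surface beta2AR via internalization measured by FAP dye flow cytometry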). Particulars: Am2.2-beta2AR cells, FAP surface receptor flow cytometry; at 10 µM; stronger effect = higher value.
Assay [11] deals with AP-2 complex subunit beta (Homo sapiens) (UniProt P63010). Kind of assay: inhibitors of arrestin peptide binding to AP2, pilot screen, biochemical, validation set, GST-AP2 beads, flow cytometry (AID 504541;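 active means inhibition above 54%, about 3 SD of non-fluorescent compounds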;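 further: AP2 carries R879A mutation and is captured from E. coli lysate; bead-bound FITC arrestin peptide fluorescence measuring arrestin peptide binding to AP2; 0% = DMSO wells and 100% = excess unlabeled arrestin peptide control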). Particulars: FITC arrestin peptide, at 10 µM, stronger effect = higher value, AP2 beta2 appendage fragment, R879A mutant.
Assay [12] is described as follows: yeast V-ATPase proton transport modulators, S. cerevisiae, pHLuorin, HTS validation (AID 504600; in the data active means response above about 15%;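 further: plate controls were DMSO for no effect and reference compound for full effect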). The following applies: S. cerevisiae pHLuorin cytosolic pH, at 10 µM, stronger effect = higher value.
Assay [13] concerns anti-desmoglein-3 scFv antibody binding to human DSG3. Kind of assay: inhibitors of anti-DSG3 scFv binding to DSG3, pilot screen, biochemical, validation compound set, bead-based, flow cytometry (AID 588368;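 active means binding below the plate cutoff, the plate median minus 3 SD, with a reading above zero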;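 further: signal is the median channel fluorescence of bead-bound GFP antibody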). The following applies: Protein G beads, DSG3-Fc, scFv-GFP binding, at 10 µM, stronger effect = lower value.
Assay [14] in a line: inhibitors of fungal efflux pumps CDR1, CDR2, MDR1, pilot screen, validation compound set, multiplex, phenotypic (AID 588506;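 active means efflux inhibition above 0.42, the validation set average plus 4 SD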;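 further: Nile Red retained in cells so higher fluorescence means more efflux inhibition; 0 = negative control wells and 1 = enniatin B 25 µM full block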). The following applies: S. cerevisiae pump-expressing triplex, Nile Red efflux flow cytometry; at 10 µM; stronger effect = higher value; the pumps come from Candida albicans.
Assay [15] deals with ATP-binding cassette sub-family B member 6 (Homo sapiens) (UniProt Q9NP58). As to the kind of experiment: ABCB6 transporter inhibitors, pilot screen, K562-ABCB6 cells, flow cytometry, validation set (AID 588550).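 Further: 0% = DMSO wells and 100% = benzethonium chloride 70 µM positive control.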 The following applies: K562-ABCB6 porphyrin accumulation, 1 h, at 10 µM, stronger effect = higher value.
The nature of assay [16]: promoters of myeloid differentiation in arrested cells, primary screen, cell-based, GFP/MAC1 double positive, flow cytometry, validation set (AID 588685;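 active means differentiation response of at least 50%, scaled between solvent and reference control, from cells with both markers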;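 further: compound exposure lasts four days before antibody staining and flow analysis; 0% = DMSO wells and 100% = 5 µM fulvestrant positive control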). Particulars: ER-HoxA9 marrow cells, stronger effect = higher value, normalized: vehicle 0, fulvestrant 100.

Broadly, the inhibition is the drop in the measured response relative to a control, in per cent.

Inconclusive results are not listed. Active and inactive are the calls of the source.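 How the source made its calls, unless noted: active means inhibition above the screen-wide mean plus 3 SD, about 51%; inactive means the rest.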

Chain of Beta-2 adrenergic receptor (Homo sapiens) (P07550 whole entry, looked up): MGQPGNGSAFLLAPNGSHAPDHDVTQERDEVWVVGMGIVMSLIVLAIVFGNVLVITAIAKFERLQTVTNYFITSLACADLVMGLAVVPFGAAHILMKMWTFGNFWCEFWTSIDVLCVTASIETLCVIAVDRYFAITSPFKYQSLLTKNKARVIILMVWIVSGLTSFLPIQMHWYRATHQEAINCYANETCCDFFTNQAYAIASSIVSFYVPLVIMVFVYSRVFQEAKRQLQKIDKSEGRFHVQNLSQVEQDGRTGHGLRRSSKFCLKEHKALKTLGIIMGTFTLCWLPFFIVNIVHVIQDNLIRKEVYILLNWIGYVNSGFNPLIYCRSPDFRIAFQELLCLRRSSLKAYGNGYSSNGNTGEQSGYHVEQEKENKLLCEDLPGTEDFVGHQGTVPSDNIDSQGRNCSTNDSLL
Chain of Integrin beta-1 (Homo sapiens) + Integrin alpha-4 (Homo sapiens) (P05556 whole entry, looked up): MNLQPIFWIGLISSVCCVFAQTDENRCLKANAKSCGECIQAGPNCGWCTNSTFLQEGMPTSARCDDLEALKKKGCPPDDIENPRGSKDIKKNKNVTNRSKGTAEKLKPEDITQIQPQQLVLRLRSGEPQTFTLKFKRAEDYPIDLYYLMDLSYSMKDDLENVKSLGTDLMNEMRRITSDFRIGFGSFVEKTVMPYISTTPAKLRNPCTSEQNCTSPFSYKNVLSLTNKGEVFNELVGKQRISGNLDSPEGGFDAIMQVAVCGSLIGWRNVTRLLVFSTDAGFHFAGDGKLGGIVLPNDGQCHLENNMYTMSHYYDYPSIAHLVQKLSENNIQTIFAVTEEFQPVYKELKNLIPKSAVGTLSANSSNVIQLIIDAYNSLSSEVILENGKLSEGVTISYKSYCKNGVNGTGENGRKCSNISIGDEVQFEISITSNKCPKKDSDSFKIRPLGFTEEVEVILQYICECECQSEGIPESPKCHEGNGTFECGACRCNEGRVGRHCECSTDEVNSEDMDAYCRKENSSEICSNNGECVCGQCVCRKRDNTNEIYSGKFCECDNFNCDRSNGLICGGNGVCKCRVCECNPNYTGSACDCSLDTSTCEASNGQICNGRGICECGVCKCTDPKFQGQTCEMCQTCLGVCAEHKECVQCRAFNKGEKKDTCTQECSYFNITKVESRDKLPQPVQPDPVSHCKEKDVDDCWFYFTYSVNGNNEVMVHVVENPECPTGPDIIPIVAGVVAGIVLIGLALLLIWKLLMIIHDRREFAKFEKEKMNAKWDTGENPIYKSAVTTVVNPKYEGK
Chain of Integrin beta-1 (Homo sapiens) + Integrin alpha-4 (Homo sapiens) (P13612 whole entry, looked up): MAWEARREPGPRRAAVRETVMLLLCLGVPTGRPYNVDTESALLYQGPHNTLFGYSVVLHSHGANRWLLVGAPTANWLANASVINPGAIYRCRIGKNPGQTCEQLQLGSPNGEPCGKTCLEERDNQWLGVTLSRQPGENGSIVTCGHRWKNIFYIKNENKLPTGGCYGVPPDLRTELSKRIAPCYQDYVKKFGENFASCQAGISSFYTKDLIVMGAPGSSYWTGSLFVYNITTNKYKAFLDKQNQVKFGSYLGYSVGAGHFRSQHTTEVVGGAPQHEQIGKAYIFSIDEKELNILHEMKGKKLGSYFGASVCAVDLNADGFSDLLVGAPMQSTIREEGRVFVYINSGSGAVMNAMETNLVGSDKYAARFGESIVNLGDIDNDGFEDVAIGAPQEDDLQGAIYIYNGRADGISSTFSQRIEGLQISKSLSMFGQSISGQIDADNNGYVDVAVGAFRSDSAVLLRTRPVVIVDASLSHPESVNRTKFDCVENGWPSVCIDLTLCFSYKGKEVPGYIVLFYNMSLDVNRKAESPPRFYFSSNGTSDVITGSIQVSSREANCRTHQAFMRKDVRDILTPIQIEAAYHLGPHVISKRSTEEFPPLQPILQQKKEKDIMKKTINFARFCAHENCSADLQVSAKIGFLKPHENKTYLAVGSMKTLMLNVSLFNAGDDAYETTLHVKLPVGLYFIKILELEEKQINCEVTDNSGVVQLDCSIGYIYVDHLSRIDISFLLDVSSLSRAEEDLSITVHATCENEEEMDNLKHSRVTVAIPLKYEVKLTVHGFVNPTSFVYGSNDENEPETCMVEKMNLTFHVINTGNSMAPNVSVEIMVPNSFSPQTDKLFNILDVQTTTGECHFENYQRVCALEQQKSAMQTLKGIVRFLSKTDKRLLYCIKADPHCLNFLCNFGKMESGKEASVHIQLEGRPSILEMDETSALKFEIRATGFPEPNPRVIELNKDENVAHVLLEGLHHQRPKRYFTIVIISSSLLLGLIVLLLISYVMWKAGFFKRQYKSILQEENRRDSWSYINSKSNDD
Chain of ATP-binding cassette sub-family B member 6 (Homo sapiens) (Q9NP58 whole entry, looked up): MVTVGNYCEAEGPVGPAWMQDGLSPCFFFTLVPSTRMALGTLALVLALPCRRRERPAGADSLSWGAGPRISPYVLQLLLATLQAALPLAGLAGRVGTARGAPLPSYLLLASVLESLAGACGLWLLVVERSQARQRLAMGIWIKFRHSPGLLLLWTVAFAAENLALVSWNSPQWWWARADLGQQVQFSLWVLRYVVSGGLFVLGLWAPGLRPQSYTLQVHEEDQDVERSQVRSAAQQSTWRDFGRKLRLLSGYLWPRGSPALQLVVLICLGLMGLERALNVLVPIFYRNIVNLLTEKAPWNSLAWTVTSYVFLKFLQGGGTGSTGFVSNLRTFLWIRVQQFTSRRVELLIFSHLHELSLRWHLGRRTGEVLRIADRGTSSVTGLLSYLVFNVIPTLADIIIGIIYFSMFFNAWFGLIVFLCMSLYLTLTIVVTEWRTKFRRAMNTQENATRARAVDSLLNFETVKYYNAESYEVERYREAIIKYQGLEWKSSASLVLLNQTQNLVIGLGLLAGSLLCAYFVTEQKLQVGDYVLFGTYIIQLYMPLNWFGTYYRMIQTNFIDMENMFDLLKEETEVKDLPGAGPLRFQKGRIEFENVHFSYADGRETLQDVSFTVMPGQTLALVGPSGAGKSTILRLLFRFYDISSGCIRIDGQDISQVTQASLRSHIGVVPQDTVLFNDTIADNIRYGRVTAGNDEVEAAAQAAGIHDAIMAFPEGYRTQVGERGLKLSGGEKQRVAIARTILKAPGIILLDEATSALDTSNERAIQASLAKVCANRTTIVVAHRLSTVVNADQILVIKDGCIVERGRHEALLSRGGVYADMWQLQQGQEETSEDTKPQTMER
Chain of AP-2 complex subunit beta (Homo sapiens) (P63010 whole entry, looked up, the tested form may be a part, one chain of several): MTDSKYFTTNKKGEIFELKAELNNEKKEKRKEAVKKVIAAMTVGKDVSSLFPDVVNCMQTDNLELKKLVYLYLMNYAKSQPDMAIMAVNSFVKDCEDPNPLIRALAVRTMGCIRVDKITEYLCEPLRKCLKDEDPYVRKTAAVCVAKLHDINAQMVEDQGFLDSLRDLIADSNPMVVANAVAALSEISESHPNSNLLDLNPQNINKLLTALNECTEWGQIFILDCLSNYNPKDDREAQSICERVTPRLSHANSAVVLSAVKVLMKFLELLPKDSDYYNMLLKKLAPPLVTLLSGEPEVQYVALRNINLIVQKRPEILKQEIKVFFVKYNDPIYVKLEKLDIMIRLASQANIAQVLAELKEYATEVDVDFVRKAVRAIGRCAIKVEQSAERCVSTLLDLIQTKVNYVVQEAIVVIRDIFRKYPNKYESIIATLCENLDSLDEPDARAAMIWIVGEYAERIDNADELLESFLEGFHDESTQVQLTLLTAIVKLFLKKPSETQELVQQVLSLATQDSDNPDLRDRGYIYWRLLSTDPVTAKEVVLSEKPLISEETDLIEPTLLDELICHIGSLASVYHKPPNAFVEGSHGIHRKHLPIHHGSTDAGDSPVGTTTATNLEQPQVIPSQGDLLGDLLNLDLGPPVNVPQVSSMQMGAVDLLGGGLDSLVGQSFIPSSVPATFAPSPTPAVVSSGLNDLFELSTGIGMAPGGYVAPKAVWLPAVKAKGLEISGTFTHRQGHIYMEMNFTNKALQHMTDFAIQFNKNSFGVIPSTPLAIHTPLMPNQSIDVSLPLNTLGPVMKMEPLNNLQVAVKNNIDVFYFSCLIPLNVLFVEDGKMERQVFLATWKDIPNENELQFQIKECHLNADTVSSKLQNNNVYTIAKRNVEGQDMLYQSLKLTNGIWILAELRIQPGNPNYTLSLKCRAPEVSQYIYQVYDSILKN
Chain of Beta-adrenergic receptor kinase 1 (Homo sapiens) (P25098 whole entry, looked up): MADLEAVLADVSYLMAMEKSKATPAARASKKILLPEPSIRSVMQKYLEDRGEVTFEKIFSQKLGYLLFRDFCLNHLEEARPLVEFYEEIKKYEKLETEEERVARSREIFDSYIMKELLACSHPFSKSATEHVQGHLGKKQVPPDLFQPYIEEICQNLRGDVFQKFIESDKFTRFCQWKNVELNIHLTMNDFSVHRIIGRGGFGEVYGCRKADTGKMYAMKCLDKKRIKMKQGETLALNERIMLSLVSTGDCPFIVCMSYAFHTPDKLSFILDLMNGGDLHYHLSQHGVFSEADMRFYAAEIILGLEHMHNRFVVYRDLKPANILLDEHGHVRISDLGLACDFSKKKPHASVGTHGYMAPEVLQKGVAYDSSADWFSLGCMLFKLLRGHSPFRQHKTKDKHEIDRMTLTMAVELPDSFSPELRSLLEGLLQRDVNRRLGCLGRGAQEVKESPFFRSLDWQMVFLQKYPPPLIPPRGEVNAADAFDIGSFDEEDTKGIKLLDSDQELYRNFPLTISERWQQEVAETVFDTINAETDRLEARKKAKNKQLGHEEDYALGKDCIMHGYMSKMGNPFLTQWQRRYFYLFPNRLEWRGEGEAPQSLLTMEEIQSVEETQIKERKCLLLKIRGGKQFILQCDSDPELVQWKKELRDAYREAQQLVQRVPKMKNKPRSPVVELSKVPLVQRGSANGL

Consider `c1ccc(Cn2ncc3c(Nc4ccccc4)ncnc32)cc1`, for which the percent of DMSO control GFP in [1] is 96.7% (inactive). For the same compound, the GFP response vs DMSO was 106% (inactive) in [2] and 117% (inactive) in assay [4]. Also, in assay [3], the percent response of DMSO control was 103% (inactive). The GFP response, % of DMSO in assay [5] was 107% (inactive). The compound further registered a double positive events in assay [6] of 63.6%. The vesicle binding response in assay [6] is 244% (inactive). For the same compound, the inhibition in assay [7] was 9.95% (inactive); in assay [11] it was 9.49% (inactive); in [15], 2% (inactive). Moreover, the superoxide response (% of plate) in [8] was 121% (inactive). For the same compound, the aptamer binding inhibition in [9] is -1% (inactive). The figures for the response in [10] and in assay [12] were -42.2% (inactive) and 3.17% (inactive), respectively. Further, the binding (% of control) in assay [13] was 101% (inactive). For the same compound, the efflux inhibition (fraction of control) in assay [14] was 0.08 (inactive). The differentiation response in [16] was -8.93% (inactive).

For the compound `CCOC(=O)C1NN=C(C(=O)c2ccccc2)C1c1ccc(Cl)cc1` (stereo not given), the percent of DMSO control GFP in [1] is 98.3% (inactive). The GFP response vs DMSO was 96.6% (inactive) in [2] and 93.7% (inactive) in [4]. Moreover, in [3], the percent response of DMSO control was 91.3% (inactive). Besides, in assay [5], the GFP response, % of DMSO was 88.8% (inactive). In addition, in [6], the double positive events is 58.1%. In addition, in [6], the vesicle binding response is 192% (inactive). Moreover, the inhibition in assay [7] was 9.63% (inactive); in [11], -2.22% (inactive); in assay [15], 9% (inactive). Further, the superoxide response (% of plate) in assay [8] was 106% (inactive). Besides, in [9], the aptamer binding inhibition is 3% (inactive). Also, the response is 3.04% (inactive) in assay [10] and -0.54% (inactive) in [12]. Moreover, the binding (% of control) in [13] was 99% (inactive). Further, the efflux inhibition (fraction of control) in assay [14] was -0.005 (inactive). In addition, in assay [16], the differentiation response was -6.03% (inactive).

Regarding `COCCNC(=O)CSc1ccc(Cl)cc1`, the percent of DMSO control GFP in assay [1] is 104% (inactive). Also, the GFP response vs DMSO is 106% (inactive) in assay [2] and 88.7% (inactive) in assay [4]. Moreover, in [3], the percent response of DMSO control is 105% (inactive). Besides, in [5], the GFP response, % of DMSO is 103% (inactive). In [6], the double positive events was found to be 62.8%. In addition, the vesicle binding response in assay [6] was 245% (inactive). The inhibition in [7] is -0.45% (inactive); in [11], 7.8% (inactive); in [15] it was 10% (inactive). Besides, the superoxide response (% of plate) in [8] was 112% (inactive). For the same compound, the aptamer binding inhibition in assay [9] was 1% (inactive). Further, the response was -6.87% (inactive) in [10] and -1.2% (inactive) in [12]. Besides, the binding (% of control) in [13] was 92% (inactive). Further, the efflux inhibition (fraction of control) in assay [14] is 0.14 (inactive). Besides, in assay [16], the differentiation response was -12.5% (inactive).

As to `O=C(N/N=C\c1cc([N+](=O)[O-])ccc1N1CCOCC1)c1ccccn1`, the percent of DMSO control GFP in assay [1] is 107% (inactive). Further, the GFP response vs DMSO was 102% (inactive) in [2] and 100% (inactive) in assay [4]. The percent response of DMSO control in assay [3] was 107% (inactive). For the same compound, in assay [5], the GFP response, % of DMSO was 103% (inactive). The double positive events in assay [6] turned out to be 59.8%. Besides, the vesicle binding response in assay [6] is 142% (inactive). The inhibition in assay [7] is -7.79% (inactive); in [11] it was 1.39% (inactive); in [15], -1% (inactive). For the same compound, in assay [8], the superoxide response (% of plate) was 104% (inactive). In addition, the aptamer binding inhibition in [9] is -2% (inactive). Besides, the response in assay [10] was -1.25% (inactive); in [12] it was 4.27% (inactive). The binding (% of control) in assay [13] was 102% (inactive). Also, in assay [14], the efflux inhibition (fraction of control) was 0.35 (inactive). Also, in assay [16], the differentiation response is -11.9% (inactive).

In the case of `O=C(c1cccnc1)N1N=C(C2CC2)CC1(O)C(F)(F)F` (stereo not given), the percent of DMSO control GFP in assay [1] was 99.1% (inactive). Further, the values for the GFP response vs DMSO in assay [2] and in assay [4] were 104% (inactive) and 115% (inactive), respectively. Moreover, the percent response of DMSO control in assay [3] was 93.9% (inactive). Also, the GFP response, % of DMSO in assay [5] is 104% (inactive). Besides, the double positive events in [6] came out at 60.4%. In addition, the vesicle binding response in assay [6] was 353% (inactive). Also, the inhibition in [7] was -7.25% (inactive); in [11], 2.62% (inactive); in assay [15], 10% (inactive). The superoxide response (% of plate) in assay [8] was 106% (inactive). The aptamer binding inhibition in assay [9] was 2% (inactive). For the same compound, the response in [10] was -5.28% (inactive); in assay [12], -0.29% (inactive). Moreover, the binding (% of control) in assay [13] is 101% (inactive). Moreover, the efflux inhibition (fraction of control) in [14] was -0.1 (inactive). Also, in assay [16], the differentiation response was -28% (inactive).
